Data from PubChem BioAssay (NCATS).
Records with an inconclusive call do not appear. A call without a number means that no potency is given here. Calls of active or inactive are those of the source. Calls follow the shape of the dose curve; as a rule, active = well fitted inhibition curve with a large enough effect; inconclusive = small, poorly fitted or top-dose-only effect; inactive = no such curve, though single readings can be large or run the other way.

The molecules below were run against Retinaldehyde dehydrogenase 3 (Homo sapiens) (UniProt P47895) (assay: qHTS for Inhibitors of the Aldehyde Dehydrogenase Family (ALDH1A3) Confirmatory screens (AID 2061311; also: nearly all actives have a fitted effect of over 60% in size)). Conditions: ALDH inhibition qHTS; series mostly up to 46 µM.
Potency is read from the fitted curve at half-maximal effect.

Row | SMILES | Potency
1 | CC(C)c1cc2c(c(O)c1O)[C@@]13CCCC(C)(C)C1[C@@H](O)[C@@H]2OC3=O (stereo not given in full) | 13.9 µM (active)
2 | COc1cc(O[C@@H]2O[C@H](CO[C@H]3OC[C@](O)(CO)[C@H]3O)[C@@H](O)[C@H](O)[C@H]2O)cc(OC)c1O | 4.91 µM (active)
3 | CNCCC(c1cccs1)c1ccc(O)c2ccccc12 (stereo not given) | 22.5 µM (active)
4 | COc1ccc(C2COc3cc(O)ccc3C2)c(O)c1 (stereo not given) | 17.9 µM (active)
5 | Cc1cc(N=Nc2ccc(S(=O)(=O)Nc3ccccn3)cc2)c(N)cc1O | 11.3 µM (active)
6 | Cc1nnc(-c2ccc3occ(-c4ccc(S(C)=O)cc4)c3c2)o1 (stereo not given) | 0.631 µM (active)
7 | COc1cc(O)c(C(=O)O)c(CCc2ccccc2)c1 | 12.7 µM (active)
8 | COc1ccc(S(=O)(=O)Nc2cccnc2Nc2ccc(O)cc2)cc1 | 10.1 µM (active)
9 | CC1=CC2=C(C)C(=O)C(C)(O)C(O)C2CO1 (stereo not given) | 22.5 µM (active)
10 | CC(=O)c1c(O)cc2cccc3c2c1CC(C)(O)O3 (stereo not given) | 12.7 µM (active)

Each molecule was assayed against Retinaldehyde dehydrogenase 3 (Homo sapiens) (UniProt P47895) (assay: qHTS for Inhibitors of the Aldehyde Dehydrogenase Family (ALDH1A3) Validation screen (AID 2061312; also: nearly all actives have a fitted effect of over 45% in size)). Conditions: ALDH1A3 enzyme inhibition qHTS validation, fluorescence; series mostly up to 84.7 µM.

Row | SMILES | Potency
11 | OCC(Cc1ccccc1)Nc1nc(Oc2ccc3c(c2)CCC3)nc2c1ncn2Cc1ccc(-c2ccccc2)cc1 (stereo not given) | inactive
12 | CC(C)(O)c1ccn2c(-c3ccc(F)c(-c4ccc(F)cc4C#N)c3)cnc2c1F | inactive
13 | CCC(=O)N1CCc2cc(OC)c(O)cc2C1 | 22.4 µM (active)
14 | O=C(Nc1nc2ccc([N+](=O)[O-])cc2s1)C1CCCCC1 | 3.98 µM (active)
15 | O=C(NCc1ccc(OC(F)(F)F)cc1)C1c2ccccc2C(=O)N1C1CCOCC1 (stereo not given) | inactive
16 | CN(CCc1ccc(Nc2ncc(-c3cccnc3)s2)cc1)Cc1ccccc1 | inactive
17 | O=C(Nc1cc2cc[nH]c2cn1)c1ccccc1 | 39.8 µM (active)
18 | Cc1nnc(-c2ccc(-c3ccc(C(=O)Nc4ccc(O)c(N5CCN(C)CC5)c4)cc3)c(C)c2)o1 | inactive
19 | O=C(NCc1cccc(O)c1)c1cc2cc(F)ccc2[nH]1 | inactive
20 | CNc1nc(NCc2ccc(NS(C)(=O)=O)cc2Cl)cc(-c2ccccn2)n1 | inactive
21 | COC(=O)[C@H](CC1C=NC=N1)NCC12CC3CC(CC(C3)C1)C2 (stereo not given in full) | inactive
22 | Cc1ccc(-c2cn3c4c(sc3n2)CCCC4)cc1 | 25.1 µM (active)
23 | O=C(Nc1ccccc1)N1CCC(Cc2cnc3ccccc3c2)CC1 | inactive
24 | CC(C)CCNc1ncccc1C(=O)N1CCN(Cc2ccccc2)CC1 | inactive
25 | O=C(O)CC1CCC(c2ccc(-c3ccc4nc(C(=O)NCc5ccc(OC(F)(F)F)cc5)cn4c3)cc2)CC1 (stereo not given) | inactive
26 | NC1=NC2(c3cc(NC(=O)c4ccc(F)cn4)ccc3F)COCC2CS1 (stereo not given) | inactive
27 | COc1cncc(C#Cc2ccccn2)c1 | 22.4 µM (active)
28 | CON(C)C(=O)[C@H](O)[C@H](Cc1ccccc1)NC(=O)c1cc2cc(Cl)ccc2[nH]1 | inactive
29 | O=C(O)C1(c2ccc(-c3ccc(Cl)c(Cl)c3)c(F)c2)CC1 | 44.7 µM (active)
30 | NS(=O)(=O)c1ccc(NC(=O)Nc2ccc(F)cc2)cc1 | inactive
31 | Cc1cccc(C#Cc2cc(F)cc(C#N)c2)n1 | 5.62 µM (active)
32 | COc1cccc(-c2cc(NCc3ccc4c(c3)OCO4)nc(N)n2)c1 | inactive
33 | CC(=O)NCC1CN(c2ccc(-c3ccc(CNCc4cn[nH]n4)cc3)c(F)c2)C(=O)O1 (stereo not given) | 3.98 µM (active)
34 | COc1cc(C(=O)NCC2(N(C)C)CCCC2)cc(OC)c1OCc1ccccc1 | inactive
35 | N=C(N)c1ccc2nc(-c3cc(CC(=O)NC(CC(=O)O)C(=O)O)cc(-c4cc(S(N)(=O)=O)ccc4O)c3O)[nH]c2c1 (stereo not given) | inactive
36 | CO[C@H]1C=CO[C@@]2(C)Oc3c(C)c(O)c4c(O)c(c5c(c4c3C2=O)NC2(CCN(CC(C)C)CC2)N=5)=NC(=O)C(C)=CC=C[C@H](C)[C@H](O)[C@@H](C)[C@@H](O)[C@@H](C)[C@H](OC(C)=O)[C@H]1C | inactive
37 | Cc1[nH]c2ccccc2c1CC(=O)N[C@@H](Cc1ccccc1)C(=O)N(C)c1ccccc1 | inactive
38 | O=C(c1cc2c(cc1F)OC(c1ccc(F)cc1)(c1ccc(Cl)cc1Cl)O2)N1CCOCC1 (stereo not given) | inactive
39 | C=C1CC[C@H](O)CC1=C/C=C1\CCC[C@]2(C)[C@@H]([C@H](C)/C=C/[C@H](C)C(C)C)CC[C@@H]12 | 8.91 µM (active)
40 | Cc1cc(C)c(-n2cc(C)c3c(Cl)nc(C)nc32)c(C)c1 | inactive

What follows are molecules tested against Retinaldehyde dehydrogenase 3 (Homo sapiens) (UniProt P47895) (assay: qHTS for Inhibitors of the Aldehyde Dehydrogenase Family (ALDH1A3) Primary screen (AID 2061315)). Conditions: ALDH inhibition qHTS; series mostly up to 56 µM.

Row | SMILES | Potency
41 | OCC(Cc1ccccc1)Nc1nc(Oc2ccc3c(c2)CCC3)nc2c1ncn2Cc1ccc(-c2ccccc2)cc1 (stereo not given) | inactive
42 | CC(C)(O)c1ccn2c(-c3ccc(F)c(-c4ccc(F)cc4C#N)c3)cnc2c1F | inactive
43 | O=C(NCc1ccc(OC(F)(F)F)cc1)C1c2ccccc2C(=O)N1C1CCOCC1 (stereo not given) | inactive
44 | CN(CCc1ccc(Nc2ncc(-c3cccnc3)s2)cc1)Cc1ccccc1 | inactive
45 | O=C(NCc1cccc(O)c1)c1cc2cc(F)ccc2[nH]1 | inactive
46 | CNc1nc(NCc2ccc(NS(C)(=O)=O)cc2Cl)cc(-c2ccccn2)n1 | inactive
47 | CC(C)c1cc2c(c(O)c1O)[C@@]13CCCC(C)(C)C1[C@@H](O)[C@@H]2OC3=O (stereo not given in full) | 4.47 µM (active)
48 | COc1cc(O[C@@H]2O[C@H](CO[C@H]3OC[C@](O)(CO)[C@H]3O)[C@@H](O)[C@H](O)[C@H]2O)cc(OC)c1O | 2.82 µM (active)
49 | O=C(Nc1ccccc1)N1CCC(Cc2cnc3ccccc3c2)CC1 | inactive
50 | CC(C)CCNc1ncccc1C(=O)N1CCN(Cc2ccccc2)CC1 | inactive
51 | CNCCC(c1cccs1)c1ccc(O)c2ccccc12 (stereo not given) | 15.8 µM (active)
52 | O=C(O)CC1CCC(c2ccc(-c3ccc4nc(C(=O)NCc5ccc(OC(F)(F)F)cc5)cn4c3)cc2)CC1 (stereo not given) | inactive
53 | COc1ccc(C2COc3cc(O)ccc3C2)c(O)c1 (stereo not given) | 25.1 µM (active)
54 | NC1=NC2(c3cc(NC(=O)c4ccc(F)cn4)ccc3F)COCC2CS1 (stereo not given) | inactive
55 | CON(C)C(=O)[C@H](O)[C@H](Cc1ccccc1)NC(=O)c1cc2cc(Cl)ccc2[nH]1 | inactive
56 | NS(=O)(=O)c1ccc(NC(=O)Nc2ccc(F)cc2)cc1 | inactive
57 | COc1cccc(-c2cc(NCc3ccc4c(c3)OCO4)nc(N)n2)c1 | inactive
58 | COc1cc(C(=O)NCC2(N(C)C)CCCC2)cc(OC)c1OCc1ccccc1 | inactive
59 | COc1ccc(S(=O)(=O)Nc2cccnc2Nc2ccc(O)cc2)cc1 | 7.94 µM (active)
60 | N=C(N)c1ccc2nc(-c3cc(CC(=O)NC(CC(=O)O)C(=O)O)cc(-c4cc(S(N)(=O)=O)ccc4O)c3O)[nH]c2c1 (stereo not given) | inactive
61 | CO[C@H]1C=CO[C@@]2(C)Oc3c(C)c(O)c4c(O)c(c5c(c4c3C2=O)NC2(CCN(CC(C)C)CC2)N=5)=NC(=O)C(C)=CC=C[C@H](C)[C@H](O)[C@@H](C)[C@@H](O)[C@@H](C)[C@H](OC(C)=O)[C@H]1C | inactive
62 | Cc1[nH]c2ccccc2c1CC(=O)N[C@@H](Cc1ccccc1)C(=O)N(C)c1ccccc1 | inactive
63 | O=C(c1cc2c(cc1F)OC(c1ccc(F)cc1)(c1ccc(Cl)cc1Cl)O2)N1CCOCC1 (stereo not given) | inactive
64 | CC(=O)c1c(O)cc2cccc3c2c1CC(C)(O)O3 (stereo not given) | inactive
65 | Cc1cc(C)c(-n2cc(C)c3c(Cl)nc(C)nc32)c(C)c1 | inactive
